# Assay results: PMC11062922 (Nature Chemical Biology, 2023)
# Like-named read-outs stand apart in the source and are kept apart here.
# Experiments:
# Design in all cases: species or system human, MV4-11 + K-562 + COLO205 + SK-N-BE2 + OVCAR-8
# ACAD8 = conditions: read-out: apparent Kd, n = 1
# DDR2 = conditions: read-out: apparent Kd, n = 1
# EPHB1 = conditions: read-out: apparent Kd; compound concentrations:100 nM and 1000 nM (sheet 'Samples'); n = 1
# AKT1 = conditions: read-out: apparent Kd, n = 1
# AKT2 = conditions: read-out: apparent Kd, n = 1
# FLT4 = conditions: read-out: apparent Kd; compound concentrations: 100 nM and 1000 nM (sheet 'Samples'), CATDS: 3.2229986541726797E-2; n = 1
# MAPK9 = conditions: read-out: apparent Kd, n = 1
# BMPR1B = conditions: read-out: apparent Kd; compound concentrations: 100 nM and 1000 nM (sheet 'Samples'), CATDS: 9.3434375492385105E-2; n = 1
# CDK17 = conditions: read-out: apparent Kd, n = 1
# RIOK2 = conditions: read-out: apparent Kd, n = 1
# MAPK14 = conditions: read-out: apparent Kd, n = 1
# FN3KRP = conditions: read-out: apparent Kd, n = 1
# JAK2 = conditions: read-out: apparent Kd; compound concentrations:100 nM and 1000 nM (sheet 'Samples'); n = 1
# TGFBR1 = conditions: read-out: apparent Kd, n = 1
# [1] = compound concentrations:100 nM and 1000 nM (sheet 'Samples')
smiles,measurement,setting,value
NC(=O)c1cccnc1COc1cc(-c2ccc(N3CCOCC3)nc2)cc2ncccc12 [BI01125081],potency estimated from few doses,ACAD8; [1],1930 nM
same,potency estimated from few doses,DDR2; [1],2240 nM
same,potency estimated from few doses,EPHB1,738 nM
COc1ccc(C2=C(c3cn(C)c4ccccc34)C(=O)NC2=O)cc1OC [RO3206363-000],potency estimated from few doses,"AKT1; compound concentrations: 100 nM and 1000 nM (sheet 'Samples'), CATDS: 7.5592220710657507E-2",180 nM
same,potency estimated from few doses,"AKT2; compound concentrations: 100 nM and 1000 nM (sheet 'Samples'), CATDS: 8.3129465265060903E-2",149 nM
same,potency estimated from few doses,FLT4,1770 nM
same,potency estimated from few doses,"MAPK9; compound concentrations: 100 nM and 1000 nM (sheet 'Samples'), CATDS: 8.8329407260920895E-2",133 nM
Clc1ccc(-c2nn3ncccc3c2-c2ccnc(Nc3ccccc3)n2)cc1 [GW829055X],potency estimated from few doses,"ACAD8; compound concentrations: 100 nM and 1000 nM (sheet 'Samples'), CATDS: 3.9352617982793499E-2",1220 nM
same,potency estimated from few doses,"AKT1; compound concentrations: 100 nM and 1000 nM (sheet 'Samples'), CATDS: 3.4502228955022099E-2",1670 nM
same,potency estimated from few doses,"AKT2; compound concentrations: 100 nM and 1000 nM (sheet 'Samples'), CATDS: 4.03721310315426E-2",1150 nM
same,potency estimated from few doses,BMPR1B,264 nM
same,potency estimated from few doses,"CDK17; compound concentrations: 100 nM and 1000 nM (sheet 'Samples'), CATDS: 3.0637739748937999E-2",2340 nM
same,potency estimated from few doses,"RIOK2; compound concentrations: 100 nM and 1000 nM (sheet 'Samples'), CATDS: 3.5482707178261498E-2",1560 nM
Nc1c(C(=O)c2ccccc2)cnn1-c1ccc(F)cc1 [RO1151246-000],potency estimated from few doses,ACAD8; [1],1760 nM
same,potency estimated from few doses,AKT1; [1],1460 nM
same,potency estimated from few doses,AKT2; [1],1800 nM
same,potency estimated from few doses,"MAPK14; compound concentrations: 100 nM and 1000 nM (sheet 'Samples'), CATDS: 4.1752144248388801E-2",1630 nM
same,potency estimated from few doses,RIOK2; [1],1700 nM
Fc1ccc(-c2ncn(C3CCNCC3)c2-c2ccnc(Oc3ccc4c(c3)OCO4)n2)cc1 [SB-250715],potency estimated from few doses,ACAD8; [1],1570 nM
same,potency estimated from few doses,AKT1; [1],2330 nM
same,potency estimated from few doses,AKT2; [1],1360 nM
same,potency estimated from few doses,MAPK14; [1],10.7 nM
same,potency estimated from few doses,MAPK9; [1],1260 nM
same,potency estimated from few doses,RIOK2; [1],1920 nM
CS(=O)(=O)c1ccc(-c2nc3n(c2-c2ccncc2)CCC3)cc1 [SKF-105942],potency estimated from few doses,"ACAD8; compound concentrations: 100 nM and 1000 nM (sheet 'Samples'), CATDS: 0.13672361229607899",1400 nM
same,potency estimated from few doses,"AKT2; compound concentrations: 100 nM and 1000 nM (sheet 'Samples'), CATDS: 0.110414115877762",2470 nM
Fc1cccc(COc2ccc(Nc3ncncc3C#Cc3ccccc3)cc2Cl)c1 [GW651576X],potency estimated from few doses,"ACAD8; compound concentrations: 100 nM and 1000 nM (sheet 'Samples'), CATDS: 5.0604868868818903E-2",1740 nM
same,potency estimated from few doses,"AKT1; compound concentrations: 100 nM and 1000 nM (sheet 'Samples'), CATDS: 4.6282631455897803E-2",2130 nM
same,potency estimated from few doses,"CDK17; compound concentrations: 100 nM and 1000 nM (sheet 'Samples'), CATDS: 4.4959210496165199E-2",2290 nM
same,potency estimated from few doses,"RIOK2; compound concentrations: 100 nM and 1000 nM (sheet 'Samples'), CATDS: 5.4268483350181501E-2",1510 nM
Cc1ccc(C(=O)NC2CC2)cc1-c1ccc2[nH]ncc2c1 [GW820759X],potency estimated from few doses,"FN3KRP; compound concentrations: 100 nM and 1000 nM (sheet 'Samples'), CATDS: 0.34838904093032003",1060 nM
NC(=O)c1sc(-n2cnc3ccc(C(F)(F)F)cc32)cc1OCc1ccccc1Br [GW853606X],potency estimated from few doses,JAK2,419 nM
COc1cccc(C2=C(c3cn(C)c4c(C)cccc34)C(=O)NC2=O)c1 [RO3301012-000],potency estimated from few doses,"FN3KRP; compound concentrations: 100 nM and 1000 nM (sheet 'Samples'), CATDS: 0.113294190935364",1300 nM
Cc1ccc(NC(=O)c2ccc(Cl)cc2)cc1-c1ccc(C(=O)Nc2ccncc2)cc1 [GSK1398467A],potency estimated from few doses,"FN3KRP; compound concentrations: 100 nM and 1000 nM (sheet 'Samples'), CATDS: 0.20437737337719999",1180 nM
Cc1ccc(-n2nc(C(C)(C)C)cc2NC(=O)Nc2ccc(OCCN3CCOCC3)cc2)cc1 [BIRB0876BS],potency estimated from few doses,ACAD8; [1],2100 nM
same,potency estimated from few doses,DDR2; [1],1140 nM
same,potency estimated from few doses,JAK2,748 nM
Cl.Fc1cccc(COc2ccc(Nc3ncnc4cc(-c5ccc[nH]5)sc34)cc2Cl)c1 [GW693881A],potency estimated from few doses,"FN3KRP; compound concentrations: 100 nM and 1000 nM (sheet 'Samples'), CATDS: 0.20216809637719099",791 nM
COc1ccc(COc2ccc(Cc3cnc(N)nc3N)cc2OC)cc1 [GW632580X],potency estimated from few doses,ACAD8; [1],1640 nM
COc1ccc(-c2nn3ncccc3c2-c2ccnc(Nc3ccc4c(c3)OCCO4)n2)cc1 [GW827106X],potency estimated from few doses,"DDR2; compound concentrations: 100 nM and 1000 nM (sheet 'Samples'), CATDS: 4.9498926543833199E-2",1520 nM
same,potency estimated from few doses,"MAPK14; compound concentrations: 100 nM and 1000 nM (sheet 'Samples'), CATDS: 7.81285273726149E-2",610 nM
same,potency estimated from few doses,"MAPK9; compound concentrations: 100 nM and 1000 nM (sheet 'Samples'), CATDS: 4.4079434043462103E-2",2070 nM
same,potency estimated from few doses,"TGFBR1; compound concentrations: 100 nM and 1000 nM (sheet 'Samples'), CATDS: 4.6246179171744603E-2",1810 nM
Cc1ccc(CC(=O)N2CCc3cc(-c4cn(C)c5ncnc(N)c45)ccc32)cc1 [GSK2634758A],potency estimated from few doses,"FN3KRP; compound concentrations: 100 nM and 1000 nM (sheet 'Samples'), CATDS: 0.17784341210851801",1240 nM
COc1cc(N2CCN(C(C)C)CC2)ccc1Nc1nc(Nc2cccc(F)c2C(=O)O)c2cc[nH]c2n1 [GSK1819799A],potency estimated from few doses,"AKT1; compound concentrations: 100 nM and 1000 nM (sheet 'Samples'), CATDS: 4.312239107291E-2",1940 nM
same,potency estimated from few doses,"AKT2; compound concentrations: 100 nM and 1000 nM (sheet 'Samples'), CATDS: 4.3054850332127297E-2",1950 nM
same,potency estimated from few doses,"CDK17; compound concentrations: 100 nM and 1000 nM (sheet 'Samples'), CATDS: 4.1653075396407099E-2",2170 nM
same,potency estimated from few doses,"MAPK9; compound concentrations: 100 nM and 1000 nM (sheet 'Samples'), CATDS: 0.24378772023950801",74.5 nM
Cc1ccc(NC(=O)Nc2ccccc2)cc1-c1ccc(C(=O)Nc2ccncc2)cc1 [GSK1398471A],potency estimated from few doses,"ACAD8; compound concentrations: 100 nM and 1000 nM (sheet 'Samples'), CATDS: 9.6825044114723993E-2",2180 nM
Cn1cc(C2=C(c3ccccc3[N+](=O)[O-])C(=O)NC2=O)c2ccccc21 [RO0317753-000],potency estimated from few doses,"FN3KRP; compound concentrations: 100 nM and 1000 nM (sheet 'Samples'), CATDS: 8.17359273490917E-2",1130 nM
COc1ccccc1C(=O)c1cnc(NC2CCN(S(C)(=O)=O)CC2)nc1N [RO4514610-000],potency estimated from few doses,CDK17; [1],732 nM
COc1ccc(Nc2nccc(N3CCC(NC(=O)Nc4cccc(OC)c4)C3)n2)cc1 (stereo not shown) [GSK1379742A],potency estimated from few doses,"ACAD8; compound concentrations: 100 nM and 1000 nM (sheet 'Samples'), CATDS: 0.11167502777980801",2090 nM
Cl.Oc1ccc2ncnc(Nc3ccc(OCc4ccccc4)cc3)c2c1 [GI262866A],potency estimated from few doses,FN3KRP; [1],762 nM
same,potency estimated from few doses,MAPK14; [1],770 nM
Cn1cc(C2=C(c3cn(CCCCCO)c4ccccc34)C(=O)NC2=O)c2ccccc21 [RO0318053-000],potency estimated from few doses,"FN3KRP; compound concentrations: 100 nM and 1000 nM (sheet 'Samples'), CATDS: 0.23703756302713999",69.9 nM
NS(=O)(=O)c1cccc(-c2ccc3nccc(-c4cccc(S(N)(=O)=O)c4)c3c2)c1 [GW867253X],potency estimated from few doses,"ACAD8; compound concentrations: 100 nM and 1000 nM (sheet 'Samples'), CATDS: 0.48469015722886899",2110 nM
COc1ccc(S(=O)(=O)NC2CCN(c3cc(C)nc(Nc4cccc(C#N)c4)n3)CC2)cc1.O=C(O)C(F)(F)F [GSK1653539A],potency estimated from few doses,"FN3KRP; compound concentrations: 100 nM and 1000 nM (sheet 'Samples'), CATDS: 0.40384988174316899",910 nM
CN(C(=O)c1ccc(-c2cc(-c3c[nH]nc3-c3ccccn3)ccn2)cc1)C1CCOCC1 [GW810083X],potency estimated from few doses,TGFBR1; [1],198 nM
